Compound activity (PubChem)
MazEF act: activators of E. coli MazEF toxin-antitoxin RNase | actives 0.32% (n = 350,000) | FAM/BHQ RNA-DNA oligo cleavage fluorescence, 5 h | activation, % at 20 µM | AID 504720 | P0AE70; in the data active means activation above about 50%
Anthrax LF prot: anthrax lethal factor protease inhibition. P15917. multiplex microsphere protease cleavage assay, LF. actives 0.12% (n = 360,000). inhibition, % at 10 µM. AID 588501; further: plate controls were buffer without enzyme for full effect and enzyme alone for no effect
Autofluor counter: counter-screen for toxin protease inhibitors: compound fluorescence; compound autofluorescence counterscreen, microsphere flow cytometry; active compounds read high; fluorescence intensity (concentration not given with the values); actives 3.1% (n = 360,000); in the data active means fluorescence intensity above about 16000; inconclusive means no clear call, values can overlap the other calls
VHR inh abs: blocks human VHR1 dual specificity phosphatase; AID 1654; inhibition, % at 13.3 µM; actives 0.52% (n = 290,000); recombinant VHR phosphatase, pNPP absorbance; in the data active means inhibition above about 50%
BoNT F protease: BoNT F light chain protease inhibition. AID 588497. actives 0.22% (n = 360,000). Multiplex microsphere protease cleavage assay, flow cytometry. inhibition, % at 10 µM; in the data active means inhibition above about 35%, passing the limit was not always enough; inconclusive means no clear call, values can overlap the other calls; further: plate controls were buffer without enzyme for full effect and enzyme alone for no effect
BoNT A protease: inhibitors of Botulinum neurotoxin A light chain protease | multiplex microsphere protease substrate cleavage, flow cytometry | inhibition, % at 10 µM | actives 0.17% (n = 360,000); further: plate controls were buffer without enzyme for full effect and enzyme alone for no effect
An asterisk follows results filed as active. An excerpt weighted towards active compounds, which were near 4.1% of everything screened. Unless noted, no stated cut-off is given here; in the data, active means inhibition above about 30%; inconclusive means no clear call, values can overlap the other calls; inactive means below that.

For Cc1cccc(NC(=O)CSc2nnc(-c3ccccc3)n2N)c1 the results were MazEF act -3, Anthrax LF prot 1, Autofluor counter 20752*, VHR inh abs 15, BoNT F protease 4 and BoNT A protease inconclusive.
For CCOc1cc(N2CCOCC2)c(OCC)cc1NC(=O)c1cc(S(=O)(=O)N2CCOCC2)ccc1C the results were MazEF act 14, Anthrax LF prot -3, Autofluor counter 4095, BoNT F protease -5 and BoNT A protease 0.
Screening Cc1cnn(C2CCN(C)CC2)c1N returned MazEF act -2, Anthrax LF prot -4, Autofluor counter 16760*, VHR inh abs -15, BoNT F protease -7 and BoNT A protease -2.
Cc1cccc(NC(=S)N(C)C2(c3ccccc3Cl)CCCCC2=O)c1 (stereo not drawn) was read as MazEF act 1, Anthrax LF prot -1, Autofluor counter 22871*, VHR inh abs -15, BoNT F protease 0 and BoNT A protease 2.
Cn1c(=O)c2ncn(CC(=O)NCCOc3ccccc3)c2n(C)c1=O was read as MazEF act -2, Anthrax LF prot -4, Autofluor counter 10311, VHR inh abs 11, BoNT F protease 3 and BoNT A protease -1.
Screening CCCCOC(=O)c1cc(=O)[nH]c2ccc(C)cc12 returned MazEF act 0, Anthrax LF prot -1, Autofluor counter 4682, VHR inh abs 17, BoNT F protease -10 and BoNT A protease -1.
Screening Cc1c(C(=O)Nc2ccc(F)cc2)oc2ccc(S(=O)(=O)N3CCC4(CC3)OCCO4)cc12 returned MazEF act 3, Anthrax LF prot -1, Autofluor counter 21736*, VHR inh abs 11, BoNT F protease 5 and BoNT A protease 4.
`CCOc1ccc(OCC)c(NC(=O)CSc2nc3cccnc3n2C)c1` gave MazEF act 0, Anthrax LF prot -3, Autofluor counter 2749, VHR inh abs 37, BoNT F protease -9 and BoNT A protease -1.
CCn1c(O)c(C=Nc2ccc(N3CCOCC3)c(Br)c2)c(=O)n(CC)c1=S was read as MazEF act -135, Anthrax LF prot 20, Autofluor counter 19239*, VHR inh abs -8, BoNT F protease 15 and BoNT A protease 18.
For COc1ccc(C(=O)Nn2c(C)nc3ccccc3c2=O)cc1Br the results were MazEF act 12, Anthrax LF prot 0, Autofluor counter 2891, VHR inh abs 38, BoNT F protease -6 and BoNT A protease -3.
For Cc1cc(=O)oc2cc(OCC(=O)N3CCOCC3)c(Cl)cc12 the results were MazEF act -4, Anthrax LF prot -2, Autofluor counter 3524, BoNT F protease -5 and BoNT A protease 0.
Screening Cn1cccc1C(=O)NCc1ccccn1 returned MazEF act 2, Anthrax LF prot 0, Autofluor counter inconclusive, BoNT F protease inconclusive and BoNT A protease 4.
Screening Cc1cc(C)nc(N2CCCC(C(=O)Nc3nnc(C)s3)C2)n1 (stereo not drawn) returned MazEF act 6, Anthrax LF prot -2, Autofluor counter 7621, VHR inh abs 20, BoNT F protease 9 and BoNT A protease 0.
CC1CN(C2CCN(C(=O)c3ccccc3)CC2)CC(C)O1 (stereo not drawn) was read as MazEF act 4, Anthrax LF prot -2, Autofluor counter 16799*, VHR inh abs -8, BoNT F protease 1 and BoNT A protease 0.
For COCc1nnc(NC(=O)c2cc(Cl)ccc2OC)s1 the results were MazEF act 9, Anthrax LF prot -1, Autofluor counter 23665*, VHR inh abs 8, BoNT F protease -5 and BoNT A protease -2.
O=C(Nc1ccsc1C(=O)O)c1ccccc1 was read as MazEF act 13, Anthrax LF prot 4, Autofluor counter 3038, VHR inh abs -5, BoNT F protease 2 and BoNT A protease 0.
`CC(=O)c1ccc(NC(=O)Cn2cnc(S(=O)(=O)N3CCc4ccccc43)c2)cc1` gave MazEF act -7, Anthrax LF prot 0, Autofluor counter 4390, VHR inh abs 3, BoNT F protease -1 and BoNT A protease 1.
`Cc1ccc(C23CC4CC(CC(NC(=O)NC(C)(C)CO)(C4)C2)C3)cc1` gave MazEF act 3, Anthrax LF prot 0, Autofluor counter 22797*, VHR inh abs 16, BoNT F protease 2 and BoNT A protease 1.
Screening CCOc1ccc(OCC)c(NC(=O)CSc2nc3ccccc3c(=O)n2C)c1 returned MazEF act 7, Anthrax LF prot 0, Autofluor counter 22042*, VHR inh abs 14, BoNT F protease 2 and BoNT A protease 0.
C=CCSc1nc(N)c(C#N)c(-c2ccccc2)c1C#N was read as MazEF act -13, Anthrax LF prot -2, Autofluor counter 21076*, VHR inh abs 22, BoNT F protease 5 and BoNT A protease 4.
Screening C=CCn1c(O)c(C(CC)=NCc2ccco2)c(=O)[nH]c1=O returned MazEF act 3, Anthrax LF prot -3, Autofluor counter 3841, VHR inh abs 33, BoNT F protease inconclusive and BoNT A protease inconclusive.
`CCN(CC)c1ccc2cc(C(=O)Nc3ccccn3)c(=O)oc2c1` gave MazEF act active, Anthrax LF prot 11, Autofluor counter 3169, VHR inh abs -13, BoNT F protease 3 and BoNT A protease 10.
`COc1cccc(CN2CCN(C(=O)C3CCC(=O)N(C4CCCC4)C3)CC2)c1` (stereo not drawn) gave MazEF act 1, Anthrax LF prot -1, Autofluor counter 5435, VHR inh abs 51*, BoNT F protease 2 and BoNT A protease 1.
Cc1cc(C)c2c(C)nn(C3CCCCC3)c2n1 was read as MazEF act 14, Anthrax LF prot -4, Autofluor counter 16323*, VHR inh abs -1, BoNT F protease 0 and BoNT A protease inconclusive.
For CC(C)(C)NC(=O)C(c1ccco1)N(C(=O)Cn1nnc(-c2ccc(F)cc2)n1)c1cccc(F)c1 (stereo not drawn) the results were MazEF act 0, Anthrax LF prot -1, Autofluor counter 22593*, VHR inh abs 22, BoNT F protease 1 and BoNT A protease 0.
`Cc1ccc(CNC(=O)c2ccc(N3CCC4(CC3)CC(c3ccccc3)=NO4)c(NC(=O)c3ccc(Br)cc3)c2)cc1` gave MazEF act -9, Anthrax LF prot -6, Autofluor counter 3752, VHR inh abs -22, BoNT F protease -1 and BoNT A protease 0.
CCN(CC)c1ccc(NC(=O)CN(C)Cc2cccs2)cc1 was read as MazEF act 5, Anthrax LF prot -4, Autofluor counter 3861, VHR inh abs 53*, BoNT F protease -12 and BoNT A protease 2.
`CC(C)N(C)C1CCN(C(=O)Nc2ccc(Cl)cc2)CC1` gave MazEF act -16, Anthrax LF prot -6, Autofluor counter 23132*, VHR inh abs 34, BoNT F protease -5 and BoNT A protease -3.
`CCCn1c(O)c(N=Nc2ccc3ccccc3n2)c2ccccc21` gave MazEF act 146*, Anthrax LF prot 3, Autofluor counter 9515, VHR inh abs 6, BoNT F protease -6 and BoNT A protease 5.
Cc1cc(C)cc(OCC(=O)Nc2nonc2NC(=O)COc2cc(C)cc(C)c2)c1 was read as MazEF act 5, Anthrax LF prot -11, Autofluor counter 18944*, VHR inh abs 7, BoNT F protease 2 and BoNT A protease inconclusive.
